Laboratory results: ChEMBL document CHEMBL2218924, “A broad activity screen in support of a chemogenomic map for kinase signalling research and drug discovery” (Biochem J, 2013)

Experiments:
[1] = target: T1, Casein kinase II (Homo sapiens) (UniProt P67870+P68400+P19784); conditions: at 1 µM
[2] = target: T1, Casein kinase II (Homo sapiens); conditions: at 10 µM
[3] = target: Dual specificity protein kinase CLK3 (Homo sapiens) (UniProt P49761); conditions: at 1 µM
[4] = target: Dual specificity protein kinase CLK3 (Homo sapiens) (UniProt P49761); conditions: at 10 µM
[5] = target: Casein kinase II subunit alpha' (Homo sapiens) (UniProt P19784); conditions: at 1 µM
Casein kinase II subunit alpha' (Homo sapiens), sequence (P19784 whole entry, looked up): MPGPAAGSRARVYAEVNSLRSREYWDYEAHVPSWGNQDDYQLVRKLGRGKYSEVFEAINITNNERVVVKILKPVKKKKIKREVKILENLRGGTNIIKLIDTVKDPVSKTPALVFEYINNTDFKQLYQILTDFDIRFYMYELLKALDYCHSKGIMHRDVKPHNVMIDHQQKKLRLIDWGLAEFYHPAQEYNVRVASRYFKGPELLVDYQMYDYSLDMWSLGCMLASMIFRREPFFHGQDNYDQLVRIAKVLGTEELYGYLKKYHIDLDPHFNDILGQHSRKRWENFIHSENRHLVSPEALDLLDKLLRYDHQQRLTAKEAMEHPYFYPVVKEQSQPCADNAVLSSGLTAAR

[6] = target: Tyrosine-protein kinase CSK (Homo sapiens) (UniProt P41240); conditions: at 10 µM
Tyrosine-protein kinase CSK (Homo sapiens), sequence (P41240 2-450 limits assumed): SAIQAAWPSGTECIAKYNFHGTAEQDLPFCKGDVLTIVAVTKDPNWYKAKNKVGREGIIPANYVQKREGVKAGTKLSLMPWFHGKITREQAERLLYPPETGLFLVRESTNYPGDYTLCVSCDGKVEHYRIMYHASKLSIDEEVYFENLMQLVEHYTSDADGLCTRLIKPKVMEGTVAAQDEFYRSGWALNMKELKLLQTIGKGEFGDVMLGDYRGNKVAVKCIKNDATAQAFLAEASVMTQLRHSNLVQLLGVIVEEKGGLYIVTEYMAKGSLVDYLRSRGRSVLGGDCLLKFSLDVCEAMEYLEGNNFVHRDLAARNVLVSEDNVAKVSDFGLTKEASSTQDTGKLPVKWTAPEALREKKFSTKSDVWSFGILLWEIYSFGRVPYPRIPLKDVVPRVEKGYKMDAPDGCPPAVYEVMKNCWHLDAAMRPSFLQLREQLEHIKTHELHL

[7] = target: Casein kinase II subunit alpha' (Homo sapiens) (UniProt P19784); conditions: at 10 µM
[8] = target: Dual specificity protein kinase CLK2 (Homo sapiens) (UniProt P49760); conditions: at 1 µM
Dual specificity protein kinase CLK2 (Homo sapiens), sequence (P49760 whole entry, looked up): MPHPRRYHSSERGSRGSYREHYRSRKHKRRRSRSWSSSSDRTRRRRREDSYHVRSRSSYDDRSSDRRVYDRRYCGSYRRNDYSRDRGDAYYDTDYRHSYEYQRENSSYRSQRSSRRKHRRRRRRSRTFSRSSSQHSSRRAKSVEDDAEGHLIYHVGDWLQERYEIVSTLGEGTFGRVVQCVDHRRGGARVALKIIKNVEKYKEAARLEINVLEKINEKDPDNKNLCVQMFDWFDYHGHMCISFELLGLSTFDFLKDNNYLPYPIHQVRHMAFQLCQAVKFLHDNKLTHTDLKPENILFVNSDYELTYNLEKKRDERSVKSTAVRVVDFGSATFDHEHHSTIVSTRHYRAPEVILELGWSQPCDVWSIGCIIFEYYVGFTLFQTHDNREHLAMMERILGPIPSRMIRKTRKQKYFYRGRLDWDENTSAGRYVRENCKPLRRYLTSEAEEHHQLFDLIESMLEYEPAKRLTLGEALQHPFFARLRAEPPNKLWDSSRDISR

[9] = target: Dual specificity protein kinase CLK2 (Homo sapiens) (UniProt P49760); conditions: at 10 µM
[10] = target: Tyrosine-protein kinase CSK (Homo sapiens) (UniProt P41240); conditions: at 1 µM

Dual specificity protein kinase CLK3 (Homo sapiens), sequence (P49761 whole entry, looked up): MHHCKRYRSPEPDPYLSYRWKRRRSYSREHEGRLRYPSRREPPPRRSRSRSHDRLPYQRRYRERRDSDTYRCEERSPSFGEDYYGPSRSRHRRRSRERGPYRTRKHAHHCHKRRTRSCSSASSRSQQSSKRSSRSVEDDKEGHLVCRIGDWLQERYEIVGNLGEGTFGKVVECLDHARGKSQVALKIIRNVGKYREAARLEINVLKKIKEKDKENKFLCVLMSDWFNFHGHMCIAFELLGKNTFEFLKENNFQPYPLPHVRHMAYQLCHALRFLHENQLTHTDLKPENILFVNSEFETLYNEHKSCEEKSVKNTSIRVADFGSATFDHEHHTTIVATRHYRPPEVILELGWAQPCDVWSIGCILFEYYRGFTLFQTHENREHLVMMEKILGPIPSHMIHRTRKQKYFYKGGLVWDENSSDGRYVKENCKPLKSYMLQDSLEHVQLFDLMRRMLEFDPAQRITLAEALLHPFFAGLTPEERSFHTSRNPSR
T1 sequence (P19784 whole entry, looked up): as the sequence (P19784 whole entry, looked up) above
T1 sequence (P67870 whole entry, looked up): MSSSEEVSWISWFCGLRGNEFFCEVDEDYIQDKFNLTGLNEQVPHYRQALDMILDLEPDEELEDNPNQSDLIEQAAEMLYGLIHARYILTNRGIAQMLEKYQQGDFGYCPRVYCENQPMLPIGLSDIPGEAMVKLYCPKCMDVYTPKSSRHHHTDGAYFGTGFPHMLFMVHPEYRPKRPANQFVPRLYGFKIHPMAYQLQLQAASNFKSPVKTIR
T1 sequence (P68400 whole entry, looked up): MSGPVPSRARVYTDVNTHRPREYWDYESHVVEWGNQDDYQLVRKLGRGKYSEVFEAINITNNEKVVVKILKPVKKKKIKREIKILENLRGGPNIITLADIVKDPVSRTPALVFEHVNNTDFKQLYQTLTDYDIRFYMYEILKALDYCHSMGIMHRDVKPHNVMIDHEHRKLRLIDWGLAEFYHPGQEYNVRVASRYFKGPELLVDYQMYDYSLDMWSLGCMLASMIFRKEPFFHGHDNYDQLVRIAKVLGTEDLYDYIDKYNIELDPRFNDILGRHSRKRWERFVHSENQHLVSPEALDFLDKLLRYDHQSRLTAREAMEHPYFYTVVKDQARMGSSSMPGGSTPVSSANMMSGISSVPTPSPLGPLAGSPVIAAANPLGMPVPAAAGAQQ

SMILES | residual activity [1] [%] | residual activity [2] [%] | residual activity [3] [%] | residual activity [4] [%] | residual activity [5] [%] | residual activity [6] [%] | residual activity [7] [%] | residual activity [8] [%] | residual activity [9] [%] | residual activity [10] [%]
Fc1ccc(-c2nc3n(c2-c2ccncc2)CCS3)cc1 | 99 | 98 | 97 | 86 | – | – | – | – | – | –
O=C(c1ccccc1)c1ccc(N2CCOCC2)cc1O | 88 | 113 | 89 | – | 122 | 84 | – | – | – | –
Nc1ncnc2c1cnn2-c1ccccc1 | 87 | 36 | 87 | 99 | – | – | 58 | – | – | –
O=C1NC(=O)c2c1c1c3ccccc3[nH]c1n1cncc21 | 60 | 21 | 70 | 53 | 81 | 58 | 21 | 51 | 46 | 97
Nc1n[nH]c2nc3ccccc3nc12 | 85 | 62 | 88 | 71 | – | – | – | 84 | 52 | –
Nc1ncnc2c1c(-c1ccc(Oc3ccccc3)cc1)cn2C1CCCC1 | 79 | 105 | 82 | 6 | 118 | -1 | 86 | 112 | 88 | 0
CSc1nc(-c2ccc(F)cc2)c(-c2ccnc(NC(C)c3ccccc3)c2)[nH]1 (stereo not given) | 99 | 99 | 84 | 86 | – | 84 | – | – | 89 | 102
CN(C)S(=O)(=O)c1ccc2c(c1)/C(=C/c1cc3c([nH]1)CCCC3)C(=O)N2 | 95 | 100 | 39 | 28 | – | – | 94 | 69 | 71 | –
NC(=O)Nc1sc(-c2ccc(F)cc2)cc1C(N)=O | 68 | 34 | – | – | 78 | 56 | 18 | 105 | 46 | 92
O=c1cc(N2CCOCC2)oc2c(-c3ccccc3)cccc12 | 54 | 12 | – | – | – | – | 42 | – | – | –
O=C(CCCc1ccc(-c2ccccc2F)cc1)Nc1ccc(O)cc1 | 92 | 97 | 92 | 89 | 106 | 107 | 102 | – | – | 104
COc1cc2nccc(Oc3ccc(NC(=S)NC(=O)c4ccccc4C)cc3)c2cc1OC | 83 | 100 | 66 | 46 | – | 69 | 91 | – | – | 96
N#C/C(=C1/Nc2ccccc2S1)c1ccnc(NCCc2cccnc2)n1 | 58 | 15 | 39 | 6 | 41 | – | 15 | 29 | 13 | –
COc1ccc(Cl)cc1NC(=O)Nc1cc(C)nc2ccccc12 | 94 | – | – | – | – | – | – | – | – | –
O=C(O)/C=C/c1cc(Br)c(Br)c(Br)c1Br | 12 | -8 | 79 | 52 | 33 | – | 5 | 102 | 49 | –
O=C1C(Cl)=C(N2C(=O)CCC2=O)C(=O)c2ccccc21 | 99 | 100 | 89 | 79 | 100 | – | 98 | 102 | 80 | –
COc1cc2c(cc1OC)-c1n[nH]c(Nc3cccc(F)c3)c1C2 | 82 | 106 | 59 | 48 | – | 29 | – | 108 | 68 | 80
CCCC(=O)Oc1ccc2[nH]c(C(=O)c3cc4ccccc4[nH]3)cc2c1 | 86 | 106 | 81 | – | 132 | 100 | 98 | 122 | 101 | 101
Nc1nc(Nc2ccc(S(N)(=O)=O)cc2)nn1C(=O)c1c(F)cccc1F | 111 | 97 | 20 | 0 | 104 | 100 | 99 | 40 | 9 | 99
O=c1cc(N2CCNCC2)oc2c(-c3ccccc3)cccc12 | 79 | 52 | 81 | 100 | – | – | 90 | 90 | 93 | –
O=C1Nc2ccc(Cl)cc2/C1=C/c1cc(Cl)c(O)c(Cl)c1 | 41 | 4 | 70 | 29 | 92 | – | 32 | 84 | 45 | 96

SMILES | residual activity [1] [%] | residual activity [2] [%] | residual activity [3] [%] | residual activity [4] [%] | residual activity [5] [%] | residual activity [6] [%] | residual activity [7] [%] | residual activity [8] [%] | residual activity [9] [%] | residual activity [10] [%]
O=c1cc(N2CCOCC2)oc2c1ccc1ccccc12 | 18 | -1 | 91 | – | 56 | – | 5 | 98 | 45 | 103
O=C1Cc2c([nH]c3ccc(Br)cc23)-c2ccccc2N1 | 79 | 55 | 78 | 67 | – | 81 | 92 | 80 | 56 | –
CCCCc1c(-c2ccc(O)cc2)[nH]c2nccnc12 | 99 | 92 | 83 | 52 | – | – | 87 | 64 | 47 | –
CC(C)c1nn(-c2c(Cl)cccc2Cl)c2nc(Cc3ccc(OCCO)cc3)[nH]c(=O)c12 | 100 | 96 | 77 | 59 | 108 | 106 | 94 | 38 | 48 | 123
O=C1NC(=O)C(c2cn(CCCO)c3ncccc23)=C1c1cnccn1 | 76 | 66 | 74 | 78 | 57 | 97 | 52 | 52 | 36 | –
N#Cc1c(NC(=O)c2cccc3ccccc23)sc2c1CCCC2 | 97 | 99 | 77 | 87 | – | 99 | – | – | 99 | –
CCOC(=O)c1c(C)[nH]c(/C=C2\C(=O)Nc3ccccc32)c1C | 77 | 118 | 82 | 73 | 131 | – | 89 | 95 | 95 | –
CC(C)(C)c1nc2c3ccc(F)cc3c3c(=O)[nH]ccc3c2[nH]1 | 56 | 63 | 68 | 13 | 100 | – | 34 | 34 | 50 | –
NC(=O)c1cccc(-c2cc(Nc3ccc(OC(F)(F)F)cc3)ncn2)c1 | 99 | 97 | 97 | – | – | – | – | – | – | –
Oc1cccc(-c2nc(N3CCOCC3)c3oc4ncccc4c3n2)c1 | 89 | 124 | 79 | 30 | 140 | – | 79 | 118 | 89 | –
CC(C)N(CCC(=O)c1ccc2ccccc2c1)Cc1ccccc1 | – | – | 74 | – | – | – | – | – | – | –
O=c1c(-c2ccc(F)cc2)c(-c2ccncc2)[nH]n1-c1ccc(Cl)cc1 | – | – | – | 81 | – | – | – | 122 | 101 | –
CCCCc1c(-c2ccc(OC)cc2)[nH]c2nccnc12 | – | – | 85 | 73 | 111 | – | – | 78 | – | –
Cn1sc(=O)n(Cc2ccccc2)c1=O | 85 | 90 | 64 | 74 | – | 90 | – | – | – | 92
CCN(CC)CCNC(=O)c1c(C)[nH]c(/C=C2\C(=O)Nc3ccc(Cl)cc32)c1C | – | – | 77 | 4 | – | – | 47 | 9 | 1 | –
COc1ccc(COc2ccc(Cc3cnc(N)nc3N)cc2OC)cc1 | – | – | – | 3 | 110 | – | 74 | 108 | 100 | –
c1ccc(-c2cnc(Nc3ccc(OCCN4CCCC4)cc3)s2)cc1 | – | – | – | – | 127 | – | 81 | – | 30 | –
N#C/C(=C\c1ccc(O)c(O)c1)C(=O)NCc1ccccc1 | – | – | 82 | – | 129 | – | 100 | – | 80 | –
COc1cc2nccc(Oc3ccc(NC(=O)Nc4cc(C)on4)c(Cl)c3)c2cc1OC | – | – | 80 | 4 | – | 35 | – | – | 99 | 72
COc1ccc(-c2cnc3c(-c4ccsc4)cnn3c2)cc1 | – | – | 80 | 61 | – | 98 | – | – | – | –
CC(C)(C)n1nc(Cc2cccc3ccccc23)c2c(N)ncnc21 | – | – | 95 | 32 | 118 | 20 | 72 | 94 | 42 | 82

SMILES | residual activity [1] [%] | residual activity [2] [%] | residual activity [3] [%] | residual activity [4] [%] | residual activity [5] [%] | residual activity [6] [%] | residual activity [7] [%] | residual activity [8] [%] | residual activity [9] [%] | residual activity [10] [%]
NC(=O)c1ccc(-c2nc(-c3ccc4c(c3)OCCO4)c(-c3ccccn3)[nH]2)cc1 | 95 | 97 | 81 | 76 | – | 91 | – | – | – | 119
O=C1Nc2ccccc2/C1=C\c1c(Cl)[nH]c2ccccc12 | – | – | – | 76 | – | 99 | – | – | – | –
O=C1Cc2c([nH]c3ccc([N+](=O)[O-])cc23)-c2ccccc2N1 | – | – | – | 82 | – | – | – | – | – | –
Cn1c2ccccc2c2c3c(c4c5ccccc5n(CCC#N)c4c21)CNC3=O | – | 103 | – | 1 | 129 | 102 | 96 | – | – | 107
O=S(=O)(NCCNC/C=C/c1ccc(Br)cc1)c1cccc2cnccc12 | – | – | 79 | – | – | – | – | – | 68 | 100
Cc1cc(C)c(/C=C2\C(=O)Nc3ccccc32)[nH]1 | – | – | 80 | 11 | – | – | – | 49 | 37 | –
COc1ccc2c(c1)c(C1=C(c3c[nH]c4ccccc34)C(=O)NC1=O)cn2CCCN(C)C | – | 111 | 59 | 45 | – | – | – | 14 | 2 | –
O=S(=O)(c1cccc2cnccc12)N1CCCNCC1 | – | – | – | 81 | – | – | – | – | – | –
CC(C)[C@H](CO)Nc1nc(Nc2cc(N)cc(Cl)c2)c2ncn(C(C)C)c2n1 | – | 93 | – | – | 120 | 73 | 96 | – | – | –
Nc1ncnc2[nH]nc(Nc3ccc(F)cc3)c12 | 104 | – | – | – | 104 | 65 | 73 | 109 | 68 | 90
O=C(NC(NC(=S)Nc1ccc(F)c([N+](=O)[O-])c1)C(Cl)(Cl)Cl)C(c1ccccc1)c1ccccc1 (stereo not given) | – | 85 | 94 | 84 | – | 101 | – | – | – | 95
COc1ccc(CNC(=O)Nc2ncc([N+](=O)[O-])s2)cc1 | – | – | – | – | – | 74 | – | 102 | 105 | 81
O=C1NC(=O)C(c2cn(CCCn3ccnc3)c3ccccc23)=C1Nc1ccccc1 | – | – | 55 | 36 | – | 78 | – | 8 | 2 | 107
O=C(Nc1nc2ccccc2n1CCN1CCOCC1)c1cccc([N+](=O)[O-])c1 | 86 | – | 55 | 56 | – | 105 | – | 26 | 24 | 103
O=C(c1cc2cc(O)ccc2[nH]1)c1cc2cc(O)ccc2[nH]1 | – | – | 69 | 4 | – | – | 72 | 32 | 5 | –
COc1cc2ncnc(Nc3cccc(Cl)c3)c2cc1OC | – | – | – | 84 | 128 | 80 | 102 | 110 | 74 | 111
O=C1NC(=O)C(c2c[nH]c3ccccc23)=C1c1c[nH]c2ccccc12 | – | – | 60 | 29 | 118 | – | – | 27 | 5 | –
CCN1/C(=C/C(C)=O)Sc2ccc(OC)cc21 | – | – | 77 | 40 | – | – | – | 20 | 6 | –
Nc1nccc(-c2c(-c3ccc(F)cc3)ncn2C2CCNCC2)n1 | – | – | – | 68 | – | – | 60 | 69 | 30 | –
NCCNc1ncc(C(N)=O)c(Nc2cccc(C(F)(F)F)c2)n1 | – | – | 82 | 63 | – | – | – | – | – | –
O=C(Nc1ccc(Cl)cc1)c1ccccc1NCc1ccncc1 | – | – | – | – | – | – | – | 120 | 99 | –
